Bioassay records deposited in PubChem BioAssay by The Scripps Research Institute Molecular Screening Center.
Rows were chosen to be rich in hits. Some 4.5% of all compounds tested hit in one or more screens of this group.
DAX1 inh-1 – DAX1 (NR0B1) inhibitors, primary screen, cell-based, HEK293, Gal4-DAX1, luciferase luminescence. inhibition, % at 6.75 µM. HEK293 Gal4-DAX1 luciferase reporter. 340,000 tested, 0.99% active;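 active means inhibition above the mean over all tested compounds plus 3 SD, cut at about 4.2% in these data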;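 further: 0% = DAX1-transfected cells with DMSO and 100% = empty-vector control cells with DMSO; inhibition shows as a rise in luminescence from relieved DAX1 repression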
Target sequence (P51843 207-470 limits assumed): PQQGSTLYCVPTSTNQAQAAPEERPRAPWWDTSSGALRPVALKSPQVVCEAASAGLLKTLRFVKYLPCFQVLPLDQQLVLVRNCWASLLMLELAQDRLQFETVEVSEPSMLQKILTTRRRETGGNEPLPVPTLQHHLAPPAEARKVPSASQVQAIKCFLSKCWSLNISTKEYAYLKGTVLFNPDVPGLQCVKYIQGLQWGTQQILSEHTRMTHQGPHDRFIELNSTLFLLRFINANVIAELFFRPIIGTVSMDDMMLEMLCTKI
DAX1 inh-2 – DAX1 (NR0B1) inhibitors on StAR promoter, primary screen, cell-based, luminescence, SF-1 (NR5A1), full-length DAX-1; HEK293T StAR-luciferase reporter, SF-1/DAX-1 repression relief; inhibition, % at 6.8 µM; 370,000 tested, 1.1% active; AID 652010, 2013;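 active means inhibition above the mean over all tested compounds plus 3 SD, cut at about 3.6% in these data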;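 further: 0% = DAX-1 cells with DMSO and 100% = cells lacking DAX-1 with DMSO; higher inhibition means more luminescence from relief of DAX-1 repression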
FXN GAA850 act – FXN promoter activators, primary screen, cell-based, luciferase luminescence, HEK293 lucGAA850; HEK293 lucGAA850 FXN promoter luciferase reporter, 24 h; percent of 10 µM SAHA response; activation, % at 6 µM; 360,000 tested, 0.56% active; AID 540364, 2011;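 active means activation above the average of all compounds screened plus 3 SD, cutoff fixed separately per campaign, cut at about 7.5% in these data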;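 further: 0% = DMSO wells and 100% = 10 µM SAHA wells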
ssDAF12 agonist – S. stercoralis DAF-12 nuclear receptor activators, primary screen, cell-based, luminescence, HEK293, GRIP1 co-expression, lit1-tk-luc; HEK293 ssDAF-12/GRIP1 lit1-tk-luc reporter; % of 3 µM dafachronic acid response; activation, % at 6.8 µM; 370,000 tested, 1% active;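 active means activation above the mean over all tested compounds plus 3 SD, cut at about 0.9% in these data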;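 further: 0% = DMSO-only wells and 100% = 3 µM delta7-dafachronic acid wells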
hgDAF12 agonist – H. glycines DAF-12 receptor agonists, primary screen, cell-based, luminescence, HEK293, GAL4 fusion, UAS-luciferase. HEK293 GAL4-hgDAF12 UAS-luciferase reporter, agonist luminescence; normalized to butyrate control. Nuclear hormone receptor DAF-12 (Heterodera glycines), GAL4 fusion. activation, % at 6.8 µM. 370,000 tested, 1.8% active;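 active means activation above a cutoff set at the mean of all screened compounds plus 3 SD, cut at about 10% in these data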;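 further: 0% = DMSO wells and 100% = sodium butyrate wells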
hcDAF12 agonist – H. contortus DAF-12 nuclear receptor activators, primary screen, cell-based, luminescence, HEK293, lit1-tk-luc reporter; HEK293 hcDAF-12 lit1-tk-luc reporter; 0% DMSO, 100% Δ7-dafachronic acid; activation, % at 6.8 µM; 370,000 tested, 1.4% active;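 active means activation above the mean of all tested compounds plus 3 SD, cut at about 5.5% in these data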;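 further: 100% = response to 3 µM Δ7-dafachronic acid high control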
GAA30 counter – GAA30 FXN promoter activators, confirmation, counter-screen for GAA850 frataxin promoter activator project, cell-based, luminescence, HEK293, lucGAA30, triplicate | activation, % at 6 µM | AID 588350, 2011 | 1,900 tested, 66% active | HEK293 lucGAA30 FXN promoter luciferase, 24 h; DMSO = 0%, 5 µM ipriflavone = 100% | shares compounds with FXN GAA850 act;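 active means mean activation above the mean of solvent-only control wells plus 3 SD, cut at about 22% in these data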;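 further: counterscreen of GAA850 promoter hits where activity marks nonselective or luminescence artifacts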
FXN GAA850 conf – FXN GAA850 promoter activators in reporter cells, confirmation, cell-based, luminescence, HEK293 lucGAA850, triplicate | shares compounds with FXN GAA850 act | HEK293 lucGAA850 FXN promoter luciferase reporter, 24 h; 100% = activation by SAHA | activation, % at 6 µM | 1,900 tested, 86% active;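 active means mean activation above a set limit taken from the primary screen, cut at about 8% in these data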;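 further: 0% = DMSO wells and 100% = 10 µM SAHA wells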
* marks the source's active call; other numbers are inactive results.

`COC(=O)[C@]12C[C@H](CC(=O)NCCCN3CCCC3=O)C(=O)N(Cc3ccco3)C1=C[C@H](C(C)C)O[C@@H]2C1CC1` gave DAX1 inh-2 -1, ssDAF12 agonist -2, hgDAF12 agonist -2 and hcDAF12 agonist 0.
`COCc1[nH]nc2c1C(c1ccc3c(c1)OCO3)N(c1ccc(OC)cc1)C2=O` (stereo unspecified) gave DAX1 inh-2 -1, ssDAF12 agonist -1, hgDAF12 agonist 2 and hcDAF12 agonist 0.
COCc1[nH]nc2c1C(c1ccc(C)cc1)NC2=O (stereo unspecified) was read as DAX1 inh-2 2, ssDAF12 agonist -1, hgDAF12 agonist 3 and hcDAF12 agonist -2.
CCOc1ccc(-n2c(SCC(=O)Nc3ccc(S(=O)(=O)Nc4nccs4)cc3)nnc2-c2ccncc2)cc1 was read as DAX1 inh-2 0, ssDAF12 agonist -1, hgDAF12 agonist -2 and hcDAF12 agonist 1.
`O=C1C=CC(=O)c2c(O)c(N3CCN(CCOCCO)CC3)c(Br)c(O)c21` gave DAX1 inh-1 2, DAX1 inh-2 -4, FXN GAA850 act 14*, ssDAF12 agonist -1, hgDAF12 agonist -3, hcDAF12 agonist -1, GAA30 counter -98 and FXN GAA850 conf -30.
`COc1cc(SC)ccc1C(=O)Nc1ncc(Cl)cc1Cl` gave DAX1 inh-1 0, DAX1 inh-2 1, FXN GAA850 act 9.8*, ssDAF12 agonist -1, hgDAF12 agonist 6, hcDAF12 agonist 1, GAA30 counter 119* and FXN GAA850 conf 41*.
CCCCOc1ccc(-c2nc(-c3cccnc3)no2)cc1 was read as DAX1 inh-1 1, DAX1 inh-2 1, FXN GAA850 act 5, ssDAF12 agonist -1, hgDAF12 agonist 6 and hcDAF12 agonist 0.
Screening O=C(N/N=C/c1ccccn1)c1ccc(Br)cc1 returned DAX1 inh-1 -2, DAX1 inh-2 -1, FXN GAA850 act 23*, ssDAF12 agonist 0, hgDAF12 agonist 8, hcDAF12 agonist 3, GAA30 counter -105 and FXN GAA850 conf -31.
For COC(=O)[C@]12C[C@H](CC(=O)N3CCN(C(=O)c4ccco4)CC3)C(=O)N(Cc3ccco3)C1=C[C@H](C(C)(C)C)O[C@@H]2C the results were DAX1 inh-2 0, ssDAF12 agonist -2, hgDAF12 agonist -1 and hcDAF12 agonist 0.
For O=C(Nc1ccc(Nc2ccccc2)cc1)N1CCOCC1 the results were DAX1 inh-1 1, DAX1 inh-2 0, FXN GAA850 act 0, ssDAF12 agonist -2, hgDAF12 agonist -1 and hcDAF12 agonist -1.
Screening Cc1nn(-c2ccccc2Cl)c(Cl)c1/C=N/Nc1cccc(C(=O)O)c1 returned DAX1 inh-1 -4, DAX1 inh-2 4.0*, FXN GAA850 act 7.8*, ssDAF12 agonist 0, hgDAF12 agonist 10, hcDAF12 agonist 4, GAA30 counter 119* and FXN GAA850 conf 41*.
O=C1Nc2ccccc2Nc2ccc([N+](=O)[O-])cc21 was read as DAX1 inh-1 -1, DAX1 inh-2 0, FXN GAA850 act 8.3*, ssDAF12 agonist -1, hgDAF12 agonist 0, hcDAF12 agonist 0, GAA30 counter 115* and FXN GAA850 conf 35*.
